Reference: PubChem BioAssay (NCI)
This is part of a sample that, as a whole, favours compounds with a hit. Of some 83,000 tested, about 20% had one in any assay.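 Compound tested at a single concentration for 48 hours in 96-well plates; a percent growth value below 10 was scored as active.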 A number with no mark means an inactive call. The source made the active and inactive calls.

Columns and labels:
Experiment in all cases: NCI-60 one-dose screen, 48 h (100 = growth as untreated, 0 = no growth, -100 = all killed)
Conditions in all cases: 10 µM unless noted
NCI-H23 lung = tested on: NCI-H23 lung
NCI-H226 lung = tested on: NCI-H226 lung
NCI-H322M lung = tested on: NCI-H322M lung
HOP-62 NSCLC = tested on: HOP-62 NSCLC
NCI-H460 lung = tested on: NCI-H460 lung
HOP-92 NSCLC = tested on: HOP-92 NSCLC
NCI-H522 lung = tested on: NCI-H522 lung
A549/ATCC NSCLC = tested on: A549/ATCC NSCLC
786-0 renal = tested on: 786-0 renal
K-562 leukemia = tested on: K-562 leukemia
MALME-3M melanoma = tested on: MALME-3M melanoma
MDA-MB-231 breast = tested on: MDA-MB-231 breast
RXF 393 renal = tested on: RXF 393 renal
SF-268 CNS = tested on: SF-268 CNS
SF-295 CNS = tested on: SF-295 CNS
SF-539 CNS = tested on: SF-539 CNS
UACC-257 melanoma = tested on: UACC-257 melanoma
M14 melanoma = tested on: M14 melanoma
COLO 205 colon = tested on: COLO 205 colon
DU-145 prostate = tested on: DU-145 prostate

Compound | growth (NCI-H23 lung) | growth (NCI-H226 lung) | growth (NCI-H322M lung) | growth (HOP-62 NSCLC) | growth (NCI-H460 lung) | growth (HOP-92 NSCLC) | growth (NCI-H522 lung) | growth (A549/ATCC NSCLC) | growth (786-0 renal) | growth (K-562 leukemia) | growth (MALME-3M melanoma) | growth (MDA-MB-231 breast) | growth (RXF 393 renal) | growth (SF-268 CNS) | growth (SF-295 CNS) | growth (SF-539 CNS) | growth (UACC-257 melanoma) | growth (M14 melanoma) | growth (COLO 205 colon) | growth (DU-145 prostate)
CCOC(=O)C(=CNc1ccccc1[N+](=O)[O-])C(=O)OCC | 99% | 88.1% | 96.3% | 107% | 105% | 80.6% | 89.5% | 88.5% | 97.2% | 96.7% | 115% | 98.6% | 104% | 105% | 98.6% | 97.7% | 94.2% | 118% |  | 
O=C1c2ccccc2C2(c3ccc(O)cc3)c3ccccc3Oc3cccc1c32 (stereo unspecified) | 33.4% | 85.9% | 32.5% | 31.5% | 11.3% | 29.9% | 48.6% | 29% | 40.6% | 19.8% | 66.4% | 21.8% | 11% | 40.3% | 21.3% | -1.29% (active) | 48% | 0.454% (active) |  | 
Cc1cc2c(F)c(Oc3ncnc(Nc4ccc(N5C[C@@H](C)N[C@@H](C)C5)cc4)c3C#N)cc(F)c2[nH]1 | 75% | 74.1% | 47.9% | 75.8% | 6.38% (active) | 89.1% | -21.8% (active) | 13.7% |  | -40.4% (active) | 75% | -0.722% (active) | -25.7% (active) | 29.3% | 17.4% | -78.7% (active) | 65.9% |  | -56.5% (active) | 38.9%
CN(CCC(=O)/C(=C\c1ccccc1)c1ccc(Cl)cc1)Cc1ccccc1 | 29.2% | 65.6% | 71.2% | 47.6% | 42.2% | 82.9% | -45.9% (active) | 85.9% | -64.5% (active) | 22.7% | 18% | 13% | -29.3% (active) | 5.31% (active) | 25.7% | -8.26% (active) | 53.5% | 37.9% |  | 
COc1ccc(-c2nnc(-c3ccc4c(c3)nc(-c3ccccc3)n4C3CCCCC3)o2)cc1 | 62.5% | 46.4% | 87% | 50.5% | 64.4% | 57% | 17.6% | 50.3% | 77.5% |  | 69.4% | 72.9% | 97.3% | 71.2% | 53.2% | 88.1% | 67.4% | 38.9% |  | 71.7%
CCCCN(CCCC)CCCn1c(=O)c2sc3ncccc3c2n2nnc(-c3ccccc3)c12 | 101% | 105% | 103% | 105% | 105% | 74.8% | 89.5% | 102% | 108% | 108% |  | 93.8% | 111% | 112% |  | 99.6% | 104% | 107% |  | 114%
CCCCCCCCN(CCCCCCCC)C(=N)c1ccnc2ccccc12 | -66.4% (active) | 56.5% | -64.5% (active) | -85.7% (active) | -78% (active) | -21.2% (active) | -74.7% (active) | -82.5% (active) | -100% (active) | -52.7% (active) | -78.5% (active) | -77.2% (active) | -87.8% (active) | -71.8% (active) | -84.4% (active) | -87.6% (active) | -68.9% (active) | -84.6% (active) |  | 
Cc1cn(C2CCCCC2)c(=O)[nH]c1=O | 115% | 101% | 129% | 109% | 117% | 97.4% | 97.8% | 101% | 107% |  | 120% | 103% | 113% | 108% | 111% | 109% | 102% | 106% |  | 163%
COc1ccc(OC)c(/C=C2\COc3ccc(O)c(O)c3C2=O)c1 | 48.9% | 85.2% | 54.3% | 30.2% | 4.53% (active) | 56.7% | -33.4% (active) |  | 22.4% | 5.87% (active) | -5.32% (active) | 9.33% (active) |  | 15.9% | 78.4% | -23.1% (active) | 49.4% |  | 95.3% | 3.87% (active)
Cc1ccccc1NC(=O)CN(C)C | 95.7% | 97.9% | 89.9% | 97.9% | 113% | 123% | 82.6% | 95.7% | 99.7% | 0.938% (active) | 87.2% | 105% | 124% | 103% | 97.3% | 98.3% | 99.3% | 104% |  | 
c1ccc([P+](CCCc2n(Cc3ccc4ccccc4c3)c3ccccc3[n+]2Cc2ccc3ccccc3c2)(c2ccccc2)c2ccccc2)cc1 | 44% | 83.5% | 63.8% | 61.6% | 34.8% | 46.3% | 60.2% |  | 70.8% | 23.7% | 65.2% | 51% |  | 79% | 41.1% | 36.8% | 84% |  | 44.7% | 82.1%
Cc1nn(-c2ccccc2)c2c1C(c1ccc([N+](=O)[O-])cc1)C(C#N)=C(N)O2 (stereo unspecified) | 98.4% | 99.3% | 116% | 94.3% | 108% | 91.7% | 97.5% | 102% | 102% |  |  | 87.4% | 99.2% | 108% |  | 95.9% | 88.1% | 106% |  | 111%
C[C@@H]1C(=O)N(C[C@H](Cc2ccccc2)NC(=O)OCc2ccccc2)[C@]1(Cc1ccccc1)C(=O)OC(C)(C)C | 71.8% | 62.2% | 86.7% | 80.2% | 66.6% | 54.5% | 45% | 47.2% |  | 40.5% | 79.5% | 66.4% | 71.2% | 65.7% | 69.6% | 87.1% | 66.1% |  | 62% | 87.1%
Nc1nc(N)c(-c2ccc(Cl)cc2)c(/C=C/c2ccc([N+](=O)[O-])cc2)n1 | 90.8% | 91.4% | 46.8% | 100% | 11.4% | 76.1% | 97.4% | 47.9% | 99.3% | 19.4% |  | 95.4% | 74.7% | 79.3% | 51.5% | 93.5% | 66.3% | 63.6% |  | 87.2%
CCNCCNc1cc(-c2cccc(C(F)(F)F)c2)c(C#N)c2nc3ccccc3n12 | -57.6% (active) | -67.2% (active) | -63.1% (active) | -75.1% (active) | -70.4% (active) | -58.1% (active) | -71.3% (active) |  | -88% (active) | -65.8% (active) | -77.3% (active) | -66.2% (active) | -85.6% (active) | -73.8% (active) | -82.3% (active) | -88.7% (active) | -84.4% (active) | -89.3% (active) |  | -74.9% (active)
CCc1c(C(=O)N[C@@H]2c3cc(Cl)ccc3CC[C@@H]2O)[nH]c(C)c1C(C)=O | 100% | 76.5% | 91.2% | 72.1% | 33.6% |  | 65.9% | 62% | 89.3% | 69.7% | 110% | 84.2% | 92.3% | 73.2% | 64.7% | 67% | 80.2% | 87.4% |  | 94.5%
N=C(N)c1ccc(-c2ccc(-c3ccc(Cl)c(Cl)c3)o2)nc1 | 65.5% | 109% | 42.4% | 5.09% (active) | -78.1% (active) |  | 78.2% | -35.2% (active) | -74.9% (active) | -1.03% (active) | 105% | -47% (active) | 86% | 98.5% | -70.1% (active) | 38.8% | 107% | -51.8% (active) |  | -18.5% (active)
